Reference: ChEMBL document CHEMBL2218924, “A broad activity screen in support of a chemogenomic map for kinase signalling research and drug discovery” (Biochem J, 2013)

How the values were obtained:
[1] = molecular target: Ribosomal protein S6 kinase alpha-4 (Homo sapiens) (UniProt O75676); conditions: at 1 µM
[2] = molecular target: Ribosomal protein S6 kinase alpha-4 (Homo sapiens) (UniProt O75676); conditions: at 10 µM
[3] = molecular target: SRSF protein kinase 3 (Homo sapiens) (UniProt Q9UPE1); conditions: at 1 µM
Sequence of SRSF protein kinase 3 (Homo sapiens) (Q9UPE1 whole entry): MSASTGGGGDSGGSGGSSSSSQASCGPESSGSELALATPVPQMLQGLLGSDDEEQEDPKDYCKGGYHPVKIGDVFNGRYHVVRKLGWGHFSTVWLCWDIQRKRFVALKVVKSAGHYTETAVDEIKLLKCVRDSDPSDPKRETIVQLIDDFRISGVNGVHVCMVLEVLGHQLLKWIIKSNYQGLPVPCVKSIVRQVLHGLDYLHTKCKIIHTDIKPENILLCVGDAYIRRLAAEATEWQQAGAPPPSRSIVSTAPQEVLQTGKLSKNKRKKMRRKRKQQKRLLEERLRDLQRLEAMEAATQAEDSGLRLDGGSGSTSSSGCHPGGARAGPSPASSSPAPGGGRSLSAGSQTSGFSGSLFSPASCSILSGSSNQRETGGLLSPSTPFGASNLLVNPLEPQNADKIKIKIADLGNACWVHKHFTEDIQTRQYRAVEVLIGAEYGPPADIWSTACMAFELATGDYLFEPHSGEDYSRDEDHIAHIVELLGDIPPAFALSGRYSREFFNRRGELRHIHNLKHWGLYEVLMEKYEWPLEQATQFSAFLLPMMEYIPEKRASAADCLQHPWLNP

[4] = molecular target: SRSF protein kinase 3 (Homo sapiens) (UniProt Q9UPE1); conditions: at 10 µM
[5] = molecular target: T1, Serine/threonine-protein kinase 4 (Homo sapiens) (UniProt Q13043); conditions: at 1 µM
T1 sequence (whole entry): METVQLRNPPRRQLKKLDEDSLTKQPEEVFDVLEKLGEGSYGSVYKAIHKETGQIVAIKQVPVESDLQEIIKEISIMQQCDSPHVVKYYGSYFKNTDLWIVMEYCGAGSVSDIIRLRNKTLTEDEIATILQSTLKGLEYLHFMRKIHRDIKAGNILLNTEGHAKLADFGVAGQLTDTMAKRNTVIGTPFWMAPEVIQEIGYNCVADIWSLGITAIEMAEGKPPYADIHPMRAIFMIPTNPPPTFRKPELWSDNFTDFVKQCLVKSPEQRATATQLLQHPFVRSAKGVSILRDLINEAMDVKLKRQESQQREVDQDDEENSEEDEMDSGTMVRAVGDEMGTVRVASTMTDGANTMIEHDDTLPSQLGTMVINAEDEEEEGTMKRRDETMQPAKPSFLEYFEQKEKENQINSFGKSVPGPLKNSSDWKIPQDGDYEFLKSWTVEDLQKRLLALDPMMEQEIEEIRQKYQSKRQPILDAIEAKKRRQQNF

[6] = molecular target: T1, Serine/threonine-protein kinase 4 (Homo sapiens); conditions: at 10 µM
[7] = molecular target: T2, Serine/threonine-protein kinase 3 (Homo sapiens) (UniProt Q13188); conditions: at 1 µM
T2 sequence (whole entry): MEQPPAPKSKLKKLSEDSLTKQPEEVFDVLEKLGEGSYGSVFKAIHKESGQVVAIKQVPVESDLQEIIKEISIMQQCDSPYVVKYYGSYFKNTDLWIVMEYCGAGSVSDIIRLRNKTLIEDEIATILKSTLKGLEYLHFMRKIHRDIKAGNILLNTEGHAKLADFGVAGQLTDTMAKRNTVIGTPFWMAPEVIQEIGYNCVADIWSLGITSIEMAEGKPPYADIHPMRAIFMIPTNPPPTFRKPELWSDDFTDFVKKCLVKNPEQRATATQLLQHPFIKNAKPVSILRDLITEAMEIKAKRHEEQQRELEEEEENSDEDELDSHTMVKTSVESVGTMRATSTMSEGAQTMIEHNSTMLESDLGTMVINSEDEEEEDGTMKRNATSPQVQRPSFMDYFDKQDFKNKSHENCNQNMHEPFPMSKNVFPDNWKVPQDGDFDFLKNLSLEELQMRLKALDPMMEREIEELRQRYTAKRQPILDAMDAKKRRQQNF

[8] = molecular target: T2, Serine/threonine-protein kinase 3 (Homo sapiens); conditions: at 10 µM
[9] = molecular target: Serine/threonine-protein kinase 24 (Homo sapiens) (UniProt Q9Y6E0); conditions: at 1 µM
Sequence of Serine/threonine-protein kinase 24 (Homo sapiens) (Q9Y6E0 whole entry, looked up): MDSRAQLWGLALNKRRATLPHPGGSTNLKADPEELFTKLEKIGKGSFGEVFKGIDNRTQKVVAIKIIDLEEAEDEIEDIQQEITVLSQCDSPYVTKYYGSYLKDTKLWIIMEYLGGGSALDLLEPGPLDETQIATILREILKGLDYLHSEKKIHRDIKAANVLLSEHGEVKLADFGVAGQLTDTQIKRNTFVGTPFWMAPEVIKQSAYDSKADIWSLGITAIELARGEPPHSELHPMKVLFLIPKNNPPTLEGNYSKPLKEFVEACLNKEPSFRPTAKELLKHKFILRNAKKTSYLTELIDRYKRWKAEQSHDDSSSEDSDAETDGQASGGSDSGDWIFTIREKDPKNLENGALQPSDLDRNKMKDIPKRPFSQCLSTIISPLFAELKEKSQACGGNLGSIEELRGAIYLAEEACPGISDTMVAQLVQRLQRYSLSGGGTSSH

[10] = molecular target: Serine/threonine-protein kinase 24 (Homo sapiens) (UniProt Q9Y6E0); conditions: at 10 µM
[11] = molecular target: T3, Tyrosine-protein kinase Mer (Homo sapiens) (UniProt Q12866); conditions: at 1 µM
T3 sequence (whole entry): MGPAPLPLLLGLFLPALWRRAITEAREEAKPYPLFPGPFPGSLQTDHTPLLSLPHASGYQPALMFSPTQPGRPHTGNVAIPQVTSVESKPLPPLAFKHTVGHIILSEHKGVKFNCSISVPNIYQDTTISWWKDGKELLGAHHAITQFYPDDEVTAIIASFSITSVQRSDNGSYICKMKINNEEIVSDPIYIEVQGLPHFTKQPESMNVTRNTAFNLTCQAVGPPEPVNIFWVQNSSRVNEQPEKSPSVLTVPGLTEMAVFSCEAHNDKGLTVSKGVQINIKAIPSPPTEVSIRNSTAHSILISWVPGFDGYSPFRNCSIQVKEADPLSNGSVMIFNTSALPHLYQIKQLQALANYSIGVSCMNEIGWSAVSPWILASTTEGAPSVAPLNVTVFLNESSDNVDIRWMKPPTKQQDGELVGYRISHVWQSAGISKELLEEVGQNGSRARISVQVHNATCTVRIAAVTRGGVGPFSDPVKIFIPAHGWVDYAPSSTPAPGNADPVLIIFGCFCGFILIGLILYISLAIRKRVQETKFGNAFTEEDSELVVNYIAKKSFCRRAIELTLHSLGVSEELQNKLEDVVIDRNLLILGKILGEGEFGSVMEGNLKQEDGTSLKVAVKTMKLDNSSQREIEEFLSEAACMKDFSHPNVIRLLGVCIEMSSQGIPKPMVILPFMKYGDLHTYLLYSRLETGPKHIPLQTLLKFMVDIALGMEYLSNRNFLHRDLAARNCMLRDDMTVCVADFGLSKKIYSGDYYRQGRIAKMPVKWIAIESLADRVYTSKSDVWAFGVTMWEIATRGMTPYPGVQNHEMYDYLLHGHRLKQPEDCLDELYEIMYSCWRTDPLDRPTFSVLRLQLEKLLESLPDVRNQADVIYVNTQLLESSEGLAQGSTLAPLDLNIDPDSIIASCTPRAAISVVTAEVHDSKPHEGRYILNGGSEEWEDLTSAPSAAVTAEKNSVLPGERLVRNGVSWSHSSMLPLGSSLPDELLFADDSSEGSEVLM

[12] = molecular target: T3, Tyrosine-protein kinase Mer (Homo sapiens); conditions: at 10 µM
[13] = molecular target: MAP kinase-interacting serine/threonine-protein kinase 2 (Homo sapiens) (UniProt Q9HBH9); conditions: at 1 µM
Sequence of MAP kinase-interacting serine/threonine-protein kinase 2 (Homo sapiens) (Q9HBH9 whole entry, looked up): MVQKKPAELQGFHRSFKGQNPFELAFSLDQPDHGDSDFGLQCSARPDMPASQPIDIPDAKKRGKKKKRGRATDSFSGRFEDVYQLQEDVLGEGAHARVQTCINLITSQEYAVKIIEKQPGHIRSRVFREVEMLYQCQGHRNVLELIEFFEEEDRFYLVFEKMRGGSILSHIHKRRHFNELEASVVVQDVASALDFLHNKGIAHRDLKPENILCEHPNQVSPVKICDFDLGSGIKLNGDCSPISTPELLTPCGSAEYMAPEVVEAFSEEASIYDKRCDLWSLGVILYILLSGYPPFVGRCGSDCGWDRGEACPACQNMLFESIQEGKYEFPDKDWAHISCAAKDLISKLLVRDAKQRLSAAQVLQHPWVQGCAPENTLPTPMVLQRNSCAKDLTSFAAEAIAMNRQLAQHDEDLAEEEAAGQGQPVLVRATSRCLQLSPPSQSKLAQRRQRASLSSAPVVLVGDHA

[14] = molecular target: MAP kinase-interacting serine/threonine-protein kinase 2 (Homo sapiens) (UniProt Q9HBH9); conditions: at 10 µM
[15] = molecular target: T4, Serine/threonine-protein kinase Nek11 (Homo sapiens) (UniProt Q8NG66); conditions: at 1 µM
T4 sequence (whole entry): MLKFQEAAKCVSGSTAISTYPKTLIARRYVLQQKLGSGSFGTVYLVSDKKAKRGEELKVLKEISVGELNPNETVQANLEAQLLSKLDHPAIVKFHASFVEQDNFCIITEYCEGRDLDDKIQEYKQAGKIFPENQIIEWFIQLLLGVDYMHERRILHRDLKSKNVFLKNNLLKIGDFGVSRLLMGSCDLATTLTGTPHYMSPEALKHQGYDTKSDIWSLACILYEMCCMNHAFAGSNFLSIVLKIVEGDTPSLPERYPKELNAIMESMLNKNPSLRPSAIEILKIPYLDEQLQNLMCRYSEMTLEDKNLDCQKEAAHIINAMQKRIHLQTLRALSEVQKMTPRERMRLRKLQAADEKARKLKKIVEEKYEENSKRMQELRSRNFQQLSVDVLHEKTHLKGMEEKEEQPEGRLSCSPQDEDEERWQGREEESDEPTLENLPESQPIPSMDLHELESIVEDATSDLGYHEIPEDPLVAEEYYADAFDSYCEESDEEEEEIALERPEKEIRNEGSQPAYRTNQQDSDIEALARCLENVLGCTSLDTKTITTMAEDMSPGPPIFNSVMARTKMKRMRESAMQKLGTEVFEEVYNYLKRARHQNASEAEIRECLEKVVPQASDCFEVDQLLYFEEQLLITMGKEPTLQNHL

[16] = molecular target: T4, Serine/threonine-protein kinase Nek11 (Homo sapiens); conditions: at 10 µM
[17] = molecular target: Hepatocyte growth factor receptor (Homo sapiens) (UniProt P08581); conditions: at 1 µM
Sequence of Hepatocyte growth factor receptor (Homo sapiens) (P08581 whole entry): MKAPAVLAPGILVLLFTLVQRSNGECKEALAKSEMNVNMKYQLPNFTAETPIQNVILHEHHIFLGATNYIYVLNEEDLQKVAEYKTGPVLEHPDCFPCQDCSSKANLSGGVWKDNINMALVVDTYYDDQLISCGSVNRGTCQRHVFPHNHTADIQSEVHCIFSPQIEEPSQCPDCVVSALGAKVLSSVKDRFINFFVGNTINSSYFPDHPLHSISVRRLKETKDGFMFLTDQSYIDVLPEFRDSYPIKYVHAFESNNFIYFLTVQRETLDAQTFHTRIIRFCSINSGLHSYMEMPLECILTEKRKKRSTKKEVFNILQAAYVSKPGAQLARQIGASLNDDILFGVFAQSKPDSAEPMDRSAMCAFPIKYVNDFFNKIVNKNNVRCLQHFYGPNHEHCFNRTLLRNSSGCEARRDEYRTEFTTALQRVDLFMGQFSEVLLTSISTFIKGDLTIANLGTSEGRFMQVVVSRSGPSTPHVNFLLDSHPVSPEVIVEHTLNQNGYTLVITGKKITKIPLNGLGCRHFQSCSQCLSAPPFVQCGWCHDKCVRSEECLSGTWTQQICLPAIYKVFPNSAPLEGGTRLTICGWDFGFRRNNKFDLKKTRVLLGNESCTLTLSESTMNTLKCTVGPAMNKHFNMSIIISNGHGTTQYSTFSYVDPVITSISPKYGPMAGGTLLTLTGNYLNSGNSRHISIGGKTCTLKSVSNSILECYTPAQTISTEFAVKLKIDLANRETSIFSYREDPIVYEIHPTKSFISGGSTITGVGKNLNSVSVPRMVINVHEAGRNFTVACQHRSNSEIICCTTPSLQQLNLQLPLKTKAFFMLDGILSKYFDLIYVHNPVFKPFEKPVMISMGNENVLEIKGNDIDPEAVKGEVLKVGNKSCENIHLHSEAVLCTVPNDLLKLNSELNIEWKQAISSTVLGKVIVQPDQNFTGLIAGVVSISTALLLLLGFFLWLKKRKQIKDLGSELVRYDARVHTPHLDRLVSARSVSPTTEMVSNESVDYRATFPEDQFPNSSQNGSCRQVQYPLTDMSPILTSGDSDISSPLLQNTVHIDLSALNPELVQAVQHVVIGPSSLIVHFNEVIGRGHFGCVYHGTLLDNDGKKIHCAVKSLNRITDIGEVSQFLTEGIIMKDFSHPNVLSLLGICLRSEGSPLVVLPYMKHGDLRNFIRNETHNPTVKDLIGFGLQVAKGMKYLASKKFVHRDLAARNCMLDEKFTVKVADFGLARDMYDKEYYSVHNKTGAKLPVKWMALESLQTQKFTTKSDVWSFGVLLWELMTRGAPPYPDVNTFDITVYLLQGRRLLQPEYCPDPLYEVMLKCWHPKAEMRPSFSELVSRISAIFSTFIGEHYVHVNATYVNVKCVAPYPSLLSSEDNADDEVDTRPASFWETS

[18] = molecular target: Hepatocyte growth factor receptor (Homo sapiens) (UniProt P08581); conditions: at 10 µM
[19] = molecular target: T5, Muscle, skeletal receptor tyrosine-protein kinase (Homo sapiens) (UniProt O15146); conditions: at 1 µM
T5 sequence (whole entry): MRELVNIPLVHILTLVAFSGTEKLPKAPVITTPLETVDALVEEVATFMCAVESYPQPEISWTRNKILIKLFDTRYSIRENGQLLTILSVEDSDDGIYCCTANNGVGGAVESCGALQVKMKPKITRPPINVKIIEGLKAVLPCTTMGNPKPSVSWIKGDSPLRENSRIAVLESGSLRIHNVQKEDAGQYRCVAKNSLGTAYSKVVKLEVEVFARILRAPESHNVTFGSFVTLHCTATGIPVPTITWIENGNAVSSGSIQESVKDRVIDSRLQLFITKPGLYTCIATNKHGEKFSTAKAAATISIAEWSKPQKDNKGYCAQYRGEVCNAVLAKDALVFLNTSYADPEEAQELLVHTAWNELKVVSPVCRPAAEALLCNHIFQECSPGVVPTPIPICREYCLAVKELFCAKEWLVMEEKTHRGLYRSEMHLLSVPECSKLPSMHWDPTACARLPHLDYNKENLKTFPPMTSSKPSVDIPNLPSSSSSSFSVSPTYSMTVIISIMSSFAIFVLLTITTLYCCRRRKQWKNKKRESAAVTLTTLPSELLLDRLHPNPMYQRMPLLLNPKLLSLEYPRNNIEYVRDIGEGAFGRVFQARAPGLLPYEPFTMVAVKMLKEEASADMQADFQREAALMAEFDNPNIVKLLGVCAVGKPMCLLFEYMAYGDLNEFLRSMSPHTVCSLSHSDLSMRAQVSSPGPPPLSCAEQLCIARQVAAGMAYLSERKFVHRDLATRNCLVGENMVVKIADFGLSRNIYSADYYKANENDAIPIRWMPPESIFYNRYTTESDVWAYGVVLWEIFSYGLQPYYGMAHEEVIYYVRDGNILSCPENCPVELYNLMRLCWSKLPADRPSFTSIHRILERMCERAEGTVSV

[20] = molecular target: T5, Muscle, skeletal receptor tyrosine-protein kinase (Homo sapiens); conditions: at 10 µM

Sequence of Ribosomal protein S6 kinase alpha-4 (Homo sapiens) (O75676 whole entry, looked up): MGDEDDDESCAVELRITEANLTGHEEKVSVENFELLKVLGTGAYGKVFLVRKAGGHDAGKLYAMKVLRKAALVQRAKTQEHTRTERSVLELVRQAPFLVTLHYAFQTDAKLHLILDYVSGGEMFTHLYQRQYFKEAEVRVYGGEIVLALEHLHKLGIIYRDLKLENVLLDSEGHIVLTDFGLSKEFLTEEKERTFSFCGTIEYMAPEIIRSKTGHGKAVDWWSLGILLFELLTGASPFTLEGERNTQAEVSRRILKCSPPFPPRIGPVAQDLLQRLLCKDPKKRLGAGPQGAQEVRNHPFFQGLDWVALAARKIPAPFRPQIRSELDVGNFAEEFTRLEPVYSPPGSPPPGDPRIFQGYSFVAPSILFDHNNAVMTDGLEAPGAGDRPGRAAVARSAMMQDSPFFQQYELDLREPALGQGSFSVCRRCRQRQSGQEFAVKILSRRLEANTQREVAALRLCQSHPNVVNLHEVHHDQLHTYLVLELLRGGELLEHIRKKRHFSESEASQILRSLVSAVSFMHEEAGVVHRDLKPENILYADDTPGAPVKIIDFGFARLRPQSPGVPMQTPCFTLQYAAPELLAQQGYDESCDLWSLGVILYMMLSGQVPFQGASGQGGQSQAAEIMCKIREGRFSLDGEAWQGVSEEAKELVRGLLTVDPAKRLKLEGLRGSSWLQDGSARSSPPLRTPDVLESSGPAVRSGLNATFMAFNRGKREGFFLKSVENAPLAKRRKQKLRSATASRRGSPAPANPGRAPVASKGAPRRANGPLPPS

| Compound | residual activity [1] | residual activity [2] | residual activity [3] | residual activity [4] | residual activity [5] | residual activity [6] | residual activity [7] | residual activity [8] | residual activity [9] | residual activity [10] | residual activity [11] | residual activity [12] | residual activity [13] | residual activity [14] | residual activity [15] | residual activity [16] | residual activity [17] | residual activity [18] | residual activity [19] | residual activity [20] |
| --- | --- | --- | --- | --- | --- | --- | --- | --- | --- | --- | --- | --- | --- | --- | --- | --- | --- | --- | --- | --- |
| O=C1NC(=O)c2c1c1c3ccccc3n3c1c1c2c2ccccc2n1C1CCC3O1 | 56% | 64% | 99% | 96% | 19% | -1% | 10% | 12% | 80% | 65% | 34% | 11% | 97% | 95% | 91% | 87% |  |  |  |  |
| O=C1Nc2ccc3ncsc3c2/C1=C/c1c[nH]cn1 | 20% | 6% | 98% | 68% | 1% | 3% | 2% | 1% | 3% | 0% | 6% | 2% | 9% | 4% | 50% | 13% | 18% | 4% | 53% | 11% |
| COc1ccc2c(c1)/C(=C/c1cnc[nH]1)C(=O)N2 | 63% | 19% |  |  |  |  | 16% | 3% |  |  |  |  |  | 40% |  |  |  | 42% | 80% | 27% |
| COc1cc2ncnc(Nc3ccc(OCc4ccccc4)cc3)c2cc1OC | 99% | 101% | 122% | 89% | 95% | 104% | 111% | 81% | 70% | 90% | 64% | 49% | 90% | 68% | 99% | 101% | 87% | 87% | 118% | 77% |
| COc1ccc2c(c[n+](C)c3c4cc5c(cc4ccc23)OCO5)c1OC |  | 94% | 110% | 66% | 92% | 98% |  | 94% | 73% | 73% |  |  |  | 82% |  |  | 94% | 85% |  | 95% |
| COc1cc(OC)c(/C=C2\C(=O)Nc3ccccc32)c(OC)c1 | 96% | 94% | 101% |  | 108% | 105% | 102% | 91% | 80% | 76% | 95% | 93% | 99% | 96% | 43% | 61% | 103% | 94% | 88% | 78% |
| CCc1nc(-c2ccc(OC)cc2)[nH]c1-c1ccncc1 |  |  | 123% | 103% |  | 111% |  |  |  |  |  |  | 105% | 59% | 62% | 72% |  |  | 117% | 76% |
| C[S+]([O-])c1ccc(-c2nc(-c3ccc(F)cc3)c(-c3ccncc3)[nH]2)cc1 (stereo not drawn) | 102% | 81% | 102% | 101% | 111% | 109% | 104% | 93% | 115% | 102% | 117% | 105% | 103% | 87% | 90% |  | 123% | 68% | 143% | 95% |
